This passage reports composite z-score and z-score results from PubChem BioAssay.

Activity calls are given as the source filed them.

The test system of assay [1] is PRMT1 (protein arginine N-methyltransferase 1). In words: small molecules binding arginine methyltransferase PRMT1 – biochemical, small-molecule microarray, 635 nm fluorescence, primary screen (AID 1088).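 Also: binding of Prmt1 protein to compounds spotted on small-molecule microarray slides.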 Conditions: higher = more signal.
Assay [2] is described as follows: growth effects on S. cerevisiae YJM789 – YJM789 clinical isolate, OD600, 24 h, basal, primary screen (AID 1089).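 Also: growth of clinical yeast isolate S. cerevisiae YJM 789 seeded 1000 cells per well; test concentration not given here.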 Conditions: higher = more signal, called active from +8 up or from −8 down.
Assay [3] is described as follows: S. pombe growth modifiers, basal conditions – strain 972, OD600, 24 h, no modulator, primary screen (AID 1090).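 Also: basal condition with compound alone and no growth modifier present; test concentration not given here.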 To be noted: S. pombe 972 growth, higher = more signal, called active from +8 up or from −8 down.
Assay [4] is described as follows: budding yeast growth modifiers under rapamycin – strain BY4716, OD600, 96 h, primary screen (AID 1091). Also: test concentration not given here. To be noted: S. cerevisiae BY4716 + rapamycin, higher = more signal, called active from +8 up or from −8 down.
The target of assay [5] is Torsin-1A-interacting protein 2 (Homo sapiens) (UniProt Q8NFQ8). In words: small molecules binding lysate-expressed LULL1 – cell lysate, human LULL1 lysate, 635/667 nm fluorescence, primary screen (AID 1092).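 Also: probe is lysate of COS7 cells overexpressing human LULL1; score merges per-feature 667 nm fluorescence with signal-to-noise.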 Conditions: small-molecule microarray, hLULL1 lysate binding, 635 nm fluorescence; higher = more signal.
A short description of assay [6]: optical density change of DRC41 E. coli – strain DRC41, OD650, 24 h, E. coli filamentation project, primary screen (AID 1093).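 Also: MC1000 strain lacking acrAB efflux and sulA so SOS filamentation is blocked; test concentration not given here.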 To be noted: E. coli DRC41 growth, higher = more signal, called active from +8 up or from −8 down.
Assay [7] can be described thus: probe aLefty2 binding to arrayed compounds – biochemical, biotinylated probe, 635/667 nm fluorescence, primary screen (AID 1094).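 Also: score merges spot fluorescence near 667 nm with spot signal-to-noise ratio.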 To be noted: small-molecule microarray, higher = more signal.
Assay [8] deals with Noggin (protein binding on small-molecule microarray). In words: small molecules binding Noggin protein – biochemical, 635/667 nm fluorescence, primary screen (AID 1095).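 Also: score merges 667 nm feature fluorescence with signal to noise over triplicate slides.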 To be noted: 635 nm fluorescence, higher = more signal.
Assay [9] deals with Neurogenic locus notch homolog protein 3 (Homo sapiens) (UniProt Q9UM47). In words: small molecules binding NOTCH3 protein – biochemical, 635/667 nm fluorescence, primary screen (AID 1096). To be noted: small-molecule microarray, 635 nm fluorescence, higher = more signal.
Assay [10] is described as follows: probe aEGFR binding to arrayed compounds – biochemical, biotinylated probe, 635/667 nm fluorescence, primary screen (AID 1097).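 Also: probe is a biotinylated anti-EGFR antibody binding compounds printed on slides; score combines fluorescence near 667 nm and signal to noise of each spot.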 To be noted: small-molecule microarray, higher = more signal.

Chain of Torsin-1A-interacting protein 2 (Homo sapiens) (Q8NFQ8 whole entry, looked up): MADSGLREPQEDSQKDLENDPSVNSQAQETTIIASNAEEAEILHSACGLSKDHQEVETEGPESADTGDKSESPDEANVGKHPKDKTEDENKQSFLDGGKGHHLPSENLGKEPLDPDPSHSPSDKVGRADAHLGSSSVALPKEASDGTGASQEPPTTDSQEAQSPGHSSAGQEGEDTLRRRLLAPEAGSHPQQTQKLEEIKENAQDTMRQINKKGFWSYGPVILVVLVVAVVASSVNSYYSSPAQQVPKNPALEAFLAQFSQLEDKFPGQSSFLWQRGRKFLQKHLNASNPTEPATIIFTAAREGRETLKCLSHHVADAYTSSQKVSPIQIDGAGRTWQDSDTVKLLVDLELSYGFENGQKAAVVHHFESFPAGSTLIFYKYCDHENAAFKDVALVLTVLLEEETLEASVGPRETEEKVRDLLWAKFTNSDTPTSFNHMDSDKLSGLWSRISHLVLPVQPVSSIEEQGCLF
Chain of Neurogenic locus notch homolog protein 3 (Homo sapiens) (Q9UM47 whole entry, looked up): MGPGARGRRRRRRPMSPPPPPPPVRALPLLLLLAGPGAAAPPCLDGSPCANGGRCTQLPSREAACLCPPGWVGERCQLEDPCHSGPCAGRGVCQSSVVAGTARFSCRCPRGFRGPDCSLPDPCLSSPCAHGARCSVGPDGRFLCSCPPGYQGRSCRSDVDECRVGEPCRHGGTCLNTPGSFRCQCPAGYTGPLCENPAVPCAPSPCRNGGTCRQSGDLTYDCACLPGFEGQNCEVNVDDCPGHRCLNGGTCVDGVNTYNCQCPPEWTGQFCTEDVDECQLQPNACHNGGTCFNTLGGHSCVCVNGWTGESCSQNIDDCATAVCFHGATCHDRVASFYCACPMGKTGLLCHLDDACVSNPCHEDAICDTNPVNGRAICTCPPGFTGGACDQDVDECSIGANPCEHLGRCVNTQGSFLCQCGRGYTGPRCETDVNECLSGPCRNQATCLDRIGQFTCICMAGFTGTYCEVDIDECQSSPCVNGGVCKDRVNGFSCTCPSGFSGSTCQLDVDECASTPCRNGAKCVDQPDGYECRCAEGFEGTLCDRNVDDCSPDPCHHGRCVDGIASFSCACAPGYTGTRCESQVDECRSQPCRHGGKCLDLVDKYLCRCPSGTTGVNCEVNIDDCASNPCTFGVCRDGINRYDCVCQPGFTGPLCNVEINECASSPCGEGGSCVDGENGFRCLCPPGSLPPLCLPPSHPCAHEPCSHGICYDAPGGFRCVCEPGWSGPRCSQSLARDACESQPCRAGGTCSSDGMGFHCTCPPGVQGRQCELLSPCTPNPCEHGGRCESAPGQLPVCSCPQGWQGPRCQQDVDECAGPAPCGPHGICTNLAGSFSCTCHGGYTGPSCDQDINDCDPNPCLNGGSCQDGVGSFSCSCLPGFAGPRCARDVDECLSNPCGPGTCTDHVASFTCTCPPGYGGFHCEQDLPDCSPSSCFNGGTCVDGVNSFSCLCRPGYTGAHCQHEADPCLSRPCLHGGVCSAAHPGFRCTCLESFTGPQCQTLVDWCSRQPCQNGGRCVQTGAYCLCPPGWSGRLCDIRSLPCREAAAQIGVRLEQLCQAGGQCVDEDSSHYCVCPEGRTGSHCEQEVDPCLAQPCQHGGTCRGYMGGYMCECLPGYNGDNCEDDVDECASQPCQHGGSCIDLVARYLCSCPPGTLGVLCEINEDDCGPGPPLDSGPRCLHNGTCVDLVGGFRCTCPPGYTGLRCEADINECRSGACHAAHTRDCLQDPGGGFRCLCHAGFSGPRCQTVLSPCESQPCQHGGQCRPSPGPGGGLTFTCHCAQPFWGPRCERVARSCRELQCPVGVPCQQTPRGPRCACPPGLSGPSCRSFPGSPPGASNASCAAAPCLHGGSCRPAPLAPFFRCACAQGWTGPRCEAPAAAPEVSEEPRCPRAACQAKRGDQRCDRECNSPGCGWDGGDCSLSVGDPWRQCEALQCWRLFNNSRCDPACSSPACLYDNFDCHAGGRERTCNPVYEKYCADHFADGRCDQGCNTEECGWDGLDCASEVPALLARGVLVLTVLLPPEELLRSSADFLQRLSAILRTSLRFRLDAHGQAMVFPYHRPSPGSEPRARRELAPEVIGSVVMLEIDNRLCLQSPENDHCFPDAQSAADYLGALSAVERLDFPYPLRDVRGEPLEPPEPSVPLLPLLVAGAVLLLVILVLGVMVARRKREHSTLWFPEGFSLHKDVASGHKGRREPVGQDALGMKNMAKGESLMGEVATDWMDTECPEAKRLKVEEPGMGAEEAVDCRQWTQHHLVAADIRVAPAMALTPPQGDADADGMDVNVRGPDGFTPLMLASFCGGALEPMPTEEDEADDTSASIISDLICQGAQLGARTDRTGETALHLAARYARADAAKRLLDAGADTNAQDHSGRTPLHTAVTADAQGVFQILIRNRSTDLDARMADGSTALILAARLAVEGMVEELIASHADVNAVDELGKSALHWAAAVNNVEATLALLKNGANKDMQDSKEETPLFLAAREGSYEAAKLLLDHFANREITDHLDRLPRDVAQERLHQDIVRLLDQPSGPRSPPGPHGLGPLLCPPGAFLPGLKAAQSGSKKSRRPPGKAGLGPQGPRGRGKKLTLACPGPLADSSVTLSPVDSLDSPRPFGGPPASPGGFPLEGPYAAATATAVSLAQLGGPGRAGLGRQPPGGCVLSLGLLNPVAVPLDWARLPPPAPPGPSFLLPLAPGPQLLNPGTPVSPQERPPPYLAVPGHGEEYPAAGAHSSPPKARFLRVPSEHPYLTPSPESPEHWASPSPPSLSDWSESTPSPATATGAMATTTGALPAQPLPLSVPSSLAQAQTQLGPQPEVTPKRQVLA

As for `COc1ccc([Si](C)(C)[C@H]2[C@H](CCn3cc(CCO)nn3)O[C@@]3(C(=O)N(Cc4ccc(N5C(=O)c6cccc7cccc5c67)cc4)c4ccccc43)[C@@H]2C)cc1`, the composite z-score in assay [1] is 1.55; in assay [5] it was 1.86; in assay [7], -0.0895; in [8], 1.41; in assay [9] it was 1.09; in [10], -0.0371. Also, the z-score in assay [2] was -0.246 (inactive); in assay [3] it was 0.983 (inactive); in assay [4], 6.07 (inactive); in assay [6], 2.76 (inactive).
On to `CCOC(=CC(=O)OC)CC(O)c1cccc(Cl)c1` (stereo not given), for which the composite z-score is 1.39 in assay [1]; 2.4 in assay [5]; -0.125 in [7]; -0.673 in [8]; 0.27 in [9]; -0.128 in [10]. Besides, the z-score in assay [2] was -4.05 (inactive); in assay [3], -7.01 (inactive); in assay [4], -1.53 (inactive); in assay [6], 0.341 (inactive).
Consider `COCCCNC(=O)[C@]1(CCC(=O)OC(C)(C)C)N=C(c2ccc(OCCCO)cc2)O[C@@H]1c1ccccc1`, for which the composite z-score in assay [1] was 1.22; in [5] it was 3.65; in [7], 0.629; in assay [8] it was -0.275; in assay [9], 0.226; in assay [10], 0.475. For the same compound, the z-score in assay [2] was 0.12 (inactive); in [3], 1.06 (inactive); in assay [4] it was -0.302 (inactive); in assay [6], 0.447 (inactive).
In the case of `NC(=O)NCC#Cc1ccc2c(c1)[C@]1(C(=O)N2)[C@H](C(=O)O)[C@H]2C(=O)O[C@H](c3ccccc3)[C@H](c3ccccc3)N2[C@@H]1c1ccccc1OCCO`, the composite z-score in [1] came to 1.43; in [5], 1.43; in [7], 0.857; in assay [8], 1.01; in [9], 1.11; in assay [10] it was 0.0223. The z-score in assay [2] is -1.39 (inactive); in [3] it was -1.19 (inactive); in assay [4], -0.675 (inactive); in assay [6] it was 3.22 (inactive).
In the case of `C[C@H]1C2=C3C(CC[C@H]4C(OCc5ccc(F)cc5C(F)(F)F)OC[C@](C)([C@@H]34)N(C(=O)OC(C)(C)C)C2)C2COC(=O)OCC21` (stereo not given in full), the composite z-score in [1] is 0.63; in [5], 3.52; in assay [7] it was 0.453; in [8], -0.618; in assay [9] it was 1.07; in [10] it was -0.019. The z-score is -0.271 (inactive) in assay [2], -1.22 (inactive) in assay [3], 0.258 (inactive) in [4] and -1.4 (inactive) in [6].
Regarding `COc1cc(OC)c(C(O)C2C=CC3C(=O)N(c4ccccc4)C(=O)C3N2Nc2ccc(C#N)cc2)cc1Br` (stereo not given), the composite z-score in [1] is 0.977; in [5], 2.64; in [7], 0.929; in [8], -0.109; in assay [9], 1.15; in assay [10], 0.621. Besides, the z-score in assay [2] was -0.459 (inactive); in assay [3], 1.86 (inactive); in [4], -0.772 (inactive); in assay [6], -0.409 (inactive).
Take `CCOc1cc(C(O)C2C=CC3C(=O)N(C)C(=O)C3N2N2CCCCC2)ccc1O` (stereo not given): the composite z-score was 0.163 in [1]; 2.56 in assay [5]; 0.0209 in assay [7]; -0.185 in assay [8]; 0.0152 in [9]; 0.0054 in assay [10]. For the same compound, the z-score in assay [2] is 1.26 (inactive); in [3], 0.803 (inactive); in assay [4], 1.63 (inactive); in assay [6], -0.613 (inactive).
